Legend:
Conditions in all cases: concentration: 1 μM, replicates: in singlicate; n = 1
TNNI3K = system: TNNI3K
TRKA = system: T1, TRKA
T1 construct: gene NTRK1

TRKB = system: TRKB
TRKC = system: T2, TRKC
T2 construct: gene NTRK3

TRPM6 = system: TRPM6
TSSK1B = system: TSSK1B
TSSK3 = system: TSSK3
TTK = system: TTK
TXK = system: TXK
[1] = system: TYK2(JH1domain-catalytic)
[2] = system: TYK2(JH2domain-pseudokinase)
TYRO3 = system: TYRO3
ULK1 = system: ULK1
ULK2 = system: ULK2
ULK3 = system: ULK3
VEGFR2 = system: T3, VEGFR2
T3 construct: gene KDR

VPS34 = system: T4, VPS34
T4 construct: gene PIK3C3

VRK2 = system: VRK2
WEE1 = system: WEE1
WEE2 = system: WEE2
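Further: KINOMEscan kinase panel screen.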

Row | Compound | %Inh (TNNI3K) [%] | %Inh (TRKA) [%] | %Inh (TRKB) [%] | %Inh (TRKC) [%] | %Inh (TRPM6) [%] | %Inh (TSSK1B) [%] | %Inh (TSSK3) [%] | %Inh (TTK) [%] | %Inh (TXK) [%] | %Inh [1] [%] | %Inh [2] [%] | %Inh (TYRO3) [%] | %Inh (ULK1) [%] | %Inh (ULK2) [%] | %Inh (ULK3) [%] | %Inh (VEGFR2) [%] | %Inh (VPS34) [%] | %Inh (VRK2) [%] | %Inh (WEE1) [%] | %Inh (WEE2) [%]
1 | O=C(NC1CCN(c2ccnc(Nc3ccc(F)cc3)n2)C1)c1cc2ccccc2s1 (stereo not shown) [GSK1379716] | 4 | 10 | 0 | 8 | 22 | 5 | 19 | 17 | 8 | 2 | 31 | 0 | 0 | 1 | 32 | 0 | 38 | 0 | 50 | 0
2 | COc1ccc(Nc2nccc(N3CCC(NC(=O)Nc4cccc(OC)c4)C3)n2)cc1 (stereo not shown) [GSK1379742] | 0 | 54 | 40 | 76 | 0 | 0 | 18 | 0 | 0 | 24 | 5 | 0 | 0 | 0 | 17 | 17 | 16 | 0 | 52 | 13
3 | COc1cc(Nc2ncc3c(C)nc(-c4cc5ccccc5[nH]4)n3n2)cc(OC)c1OC [GW869516] | 33 | 4 | 0 | 0 | 0 | 6 | 0 | 36 | 10 | 0 | 82 | 32 | 48 | 51 | 20 | 0 | 0 | 0 | 36 | 85
4 | CC(C)(C)c1ccc2nccc(Nc3cccc(O)c3)c2c1 [GW856795] | 0 | 72 | 40 | 31 | 0 | 0 | 60 | 0 | 79 | 42 | 32 | 0 | 0 | 19 | 0 | 50 | 52 | 100 | 0 | 13
5 | Nc1ncc(-c2ccc3nccc(-c4ccncc4)c3c2)cc1S(=O)(=O)N1CCOCC1 [GSK1627798] | 0 | 90.2 | 90.7 | 74 | 0 | 0 | 0 | 8 | 0 | 0 | 21 | 0 | 0 | 0 | 6 | 0 | 93.3 | 0 | 0 | 3
6 | COc1cccc(C2=C(Nc3ccc(Cl)c(C(=O)O)c3)C(=O)NC2=O)c1 [SB-390769] | 13 | 0 | 48 | 34 | 0 | 30 | 16 | 0 | 3 | 100 | 100 | 0 | 100 | 100 | 100 | 0 | 0 | 31 | 14 | 0
7 | CC(=O)Nc1nc2cnc(Nc3cc(NC(=O)c4cccc(C5(C#N)CC5)c4Cl)ccc3C)nc2s1 | 18 | 0 | 0 | 0 | 0 | 0 | 0 | 21 | 33 | 0 | 0 | 15 | 0 | 6 | 0 | 40 | 22 | 0 | 0 | 32
8 | O=C(Nc1n[nH]c2cc(-c3ccoc3)ccc12)C1CC1 [SB-738481] | 0 | 30 | 25 | 49 | 0 | 0 | 0 | 0 | 20 | 51 | 7 | 0 | 0 | 1 | 10 | 32 | 0 | 0 | 0 | 0
9 | O=C(Nc1cccc(-c2nn3ccccc3c2-c2ccnc(Nc3cccc(F)c3)n2)c1)c1c(F)ccc(F)c1Cl [GSK357952] | 0 | 11 | 0 | 0 | 32 | 0 | 6 | 28 | 67 | 11 | 0 | 81 | 21 | 0 | 13 | 12 | 22 | 0 | 0 | 3
10 | Cc1ccc(S(=O)(=O)Nc2ccc(Nc3nccc(Nc4cccc5[nH]ncc45)n3)cc2)cc1 [GSK581271] | 7 | 0 | 33 | 24 | 11 | 4 | 11 | 0 | 77 | 42 | 93.6 | 0 | 19 | 0 | 38 | 0 | 60 | 0 | 6 | 8
11 | Cc1ccc(C(=O)N2CC[C@@H](O)C2)cc1-n1c(C)cc(OCc2ccc(F)cc2F)c(Br)c1=O | 0 | 0 | 0 | 0 | 0 | 0 | 0 | 3 | 0 | 0 | 0 | 0 | 0 | 0 | 0 | 0 | 0 | 0 | 0 | 0
12 | Nc1ncc(-c2cccnc2)c2scc(-c3ccc4c(c3)CCN4C(=O)Cc3ccccc3)c12 [GSK683281] | 20 | 22 | 0 | 0 | 40 | 20 | 22 | 0 | 10 | 11 | 0 | 15 | 7 | 0 | 10 | 30 | 29 | 0 | 22 | 17
13 | Nc1ncnc2c1nc(-c1ccccc1)n2-c1ccccc1 [SKF-97293] | 0 | 37 | 48 | 36 | 50 | 2 | 22 | 0 | 15 | 68 | 54 | 9 | 51 | 35 | 50 | 23 | 44 | 36 | 4 | 0
14 | O=C(Nc1cccc(-c2nn3ncccc3c2-c2ccnc(Nc3ccccc3)n2)c1)c1c(F)cccc1F [GSK198271] | 36 | 0 | 0 | 0 | 55 | 0 | 18 | 7 | 84 | 7 | 0 | 100 | 22 | 0 | 6 | 80 | 0 | 0 | 40 | 0
15 | O=C(Nc1n[nH]c2nc(-c3ccc(O)cc3)ccc12)C1CC1 [SB-710363] | 0 | 26 | 0 | 41 | 0 | 0 | 37 | 0 | 0 | 9 | 0 | 0 | 2 | 21 | 29 | 26 | 0 | 0 | 0 | 1
16 | O=C(Nc1cccc(-c2nn3ccccc3c2-c2ccnc(Nc3cccc(C(F)(F)F)c3)n2)c1)c1c(F)cccc1F [GSK292658] | 0 | 0 | 0 | 0 | 11 | 2 | 5 | 20 | 48 | 20 | 0 | 67 | 31 | 9 | 5 | 8 | 0 | 0 | 0 | 0
17 | CN(C)S(=O)(=O)c1cc(-c2ccc3nccc(-c4cccc(S(N)(=O)=O)c4)c3c2)cnc1N [GSK1669921] | 8 | 87 | 0 | 48 | 4 | 3 | 18 | 47 | 26 | 13 | 23 | 0 | 8 | 0 | 6 | 29 | 92.7 | 7 | 9 | 17
